# Measured values taken from the supplement of paper PMC8726507.
# System: Plasmodium falciparum NF54-HGL (transmission to Anopheles stephensi)
# Test: percentage of barcode signal found in uninfected mosquitoes (transmission-blocking activity); higher = stronger blocking of transmission to mosquito, active = 80 or more
# Details: 20 µM; gametocyte preincubation time 24 h; readout time post-feed 8 days
# Procedure: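 The mixture was fed to Anopheles stephensi in 96-well plates as blood meals tagged with DNA-barcoded Asaia bacteria. Eight days later, mosquitoes were classed infected or uninfected by luminescence (mean + 5 SD of unfed controls). Barcodes were quantified by Luminex MagPlex-TAG in the pooled uninfected and infected Asaia cultures, background-corrected, and the score is % of barcode signal in uninfected mosquitoes = 100*Iu/(Iu+Ii).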
row,SMILES,percentage of barcode signal found in uninfected mosquitoes
1,CCc1ccc(C(NCc2nc(N)nc(N(C)C)n2)C(C)C)cc1 (stereo not given),54.2% (inactive)
2,CC1(C)Cc2c(c(N3CCOCC3)nc3snc(Br)c23)CO1,97% (active)
3,C[C@H](c1ccc2c(c1)CCCC2)N(C)c1ncc2c(N)nc(N)nc2n1,0.379% (inactive)
4,CC1(COc2ccc(N3CCC(Oc4ccc(OC(F)(F)F)cc4)CC3)cc2)Cn2cc([N+](=O)[O-])nc2O1 (stereo not given),39.6% (inactive)
5,Cc1[nH]c2cc(F)cc(F)c2c(=O)c1-c1ccc(Oc2ccc(OC(F)(F)F)cc2)cc1,78.3% (inactive)
6,COc1cc(NC(=O)Cc2nn(C)c(=O)c3ccccc23)ccc1Cl,9.49% (inactive)
7,O=C(NCCc1ccccc1)c1cc(-c2cccnc2)cnc1NCC1CC1,2.28% (inactive)
8,CCC(C)NC(=O)c1ccc(NC(=O)C2(c3ccccc3)CCCC2)cc1 (stereo not given),47.5% (inactive)
9,CCNC(=O)C(C)Nc1nc(-c2cccnc2)nc2sc(C)c(C)c12 (stereo not given),11.5% (inactive)
10,CC(C)(C)OC(=O)N1CCN(c2cc(-c3ccc(Oc4ccccc4)cc3)n[nH]2)CC1,39.8% (inactive)
11,Nc1nccc2ccc(Oc3ccncc3)cc12,37.6% (inactive)
12,CC(C)(C)CN1C(=O)C(c2ccccc2)(c2ccccc2)N=C1N,13.8% (inactive)
13,Nc1cccnc1Nc1ccc(Cl)cc1,54.5% (inactive)
14,N#CCN(CCCCN1CCN(c2ccc(F)cc2)CC1)C(=O)OCc1ccccc1,36.5% (inactive)
15,O=C(Nc1c(O)cccc1-c1nc2c(C(=O)O)cccc2o1)c1cc(-c2ccccc2)on1,20.8% (inactive)
